Test [1] has as its target IKZF1 (dCK*-IKZF1 fusion in HEK293FT) (UniProt Q13422). Kind of test: inhibition of IKZF1 HTRF signal (DMSO = 0%, pomalidomide 10 uM = 100%); higher = lower IKZF1 protein level. The following applies: compound concentration: 5 uM, overnight (~20 h). In short, it runs like this:
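After overnight treatment at 37 °C with 5 μM compound in single wells, HEK293FT cells (2000/well, 384-well) stably expressing an IKZF1 fusion were lysed for 30 min at room temperature. A commercial HTRF total-IKZF1 antibody kit was incubated with the lysate overnight, and the time-resolved FRET ratio at 665/620 nm was corrected for background. Data are given as percent inhibition of IKZF1 signal relative, on each plate, to vehicle and a reference degrader, set at 0% and 100% respectively.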
(TR-FRET usually uses a lanthanide donor and a delayed reading to cut background.)

The test system of test [2] is HEK293FT dCK*-only. The experiment in a line: relative growth in counter assay (no AraC = 100%, AraC + DMSO = 0%); higher = more growth rescue independent of IKZF1. The following applies: compound concentration: 5 uM; AraC concentration: 0.3 uM; overnight pretreatment + 4 days AraC. The essentials: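 Counter assay in HEK293FT cells expressing dCK* alone (300/well, 384-well). Cells received 5 μM compound 2 h after seeding, then after overnight at 37 °C a nucleoside suicide substrate at 0.3 μM plus medium for 4 days. On day 5, Hoechst 33342-stained nuclei were counted by imaging. Relative growth was normalised per plate to wells without suicide substrate (100%) and substrate plus vehicle (0%).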

Test [3] has as its system HEK293FT dCK*-IKZF1. Kind of test: relative growth recovery (pomalidomide 10 uM = 100%, DMSO = 0%); higher = more growth rescue (IKZF1 fusion degradation). The following applies: compound concentration: 5 uM; AraC concentration: 0.3 uM; overnight pretreatment + 4 days AraC. The essentials:
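Means of duplicates from different days are given for growth recovery, normalised per plate against a reference degrader and vehicle. The reference degrader set the 100% level and vehicle the 0% level. HEK293FT cells stably expressing a deoxycytidine kinase–IKZF1 fusion (300/well, 384-well) received 5 μM compound 2 h after seeding and, after overnight at 37 °C, 0.3 μM of a nucleoside suicide substrate plus medium for 4 days. Nuclei stained with Hoechst 33342 were then counted by whole-well imaging on day 5.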

Structures can show the parent of a compound that is named as a salt.

Chain of IKZF1 (dCK*-IKZF1 fusion in HEK293FT) (Q13422 whole entry, looked up, the tested form may be a part): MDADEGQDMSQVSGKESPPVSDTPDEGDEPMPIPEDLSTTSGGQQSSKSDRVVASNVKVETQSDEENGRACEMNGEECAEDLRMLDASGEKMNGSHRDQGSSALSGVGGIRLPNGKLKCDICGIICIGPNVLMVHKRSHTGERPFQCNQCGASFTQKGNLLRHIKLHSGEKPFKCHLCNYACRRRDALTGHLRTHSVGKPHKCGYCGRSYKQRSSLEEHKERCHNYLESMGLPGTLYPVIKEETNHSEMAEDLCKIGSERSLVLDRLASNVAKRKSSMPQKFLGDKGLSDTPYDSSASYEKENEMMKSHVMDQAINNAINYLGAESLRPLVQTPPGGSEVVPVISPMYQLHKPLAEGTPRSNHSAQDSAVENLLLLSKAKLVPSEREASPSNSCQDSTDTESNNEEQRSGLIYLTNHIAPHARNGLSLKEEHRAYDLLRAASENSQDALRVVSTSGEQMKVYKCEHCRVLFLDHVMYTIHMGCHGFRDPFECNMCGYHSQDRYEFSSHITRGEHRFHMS

For the molecule `CSc1ccc2c(c1)C(N1CCN(C)CC1)Cc1ccccc1S2` (centres undefined), the “inhibition of IKZF1 HTRF signal” value in test [1] was -34.7%. The “relative growth in counter assay” value in test [2] is -1.22%. For the same molecule, the relative growth recovery in test [3] was -1.56%.
For `CN(C)CCC=C1c2ccccc2CCc2ccccc21` [Amitriptyline HCl], the “inhibition of IKZF1 HTRF signal” value in test [1] came to 22.6%. Further, the “relative growth in counter assay” value in test [2] turned out to be 6.15%. In addition, the relative growth recovery in test [3] was -1.42%.
For `Cc1cc2nc3ccc(N(C)C)cc3[s+]c2cc1N`, the “inhibition of IKZF1 HTRF signal” value in test [1] was -22.7%. For the same molecule, the “relative growth in counter assay” value in test [2] was -34.5%. Moreover, in test [3], the relative growth recovery was -13.5%.
In the same order, the values of `NC(=O)N1c2ccccc2CC(O)c2ccccc21` (centres undefined) [licarbazepine] are -28.1%, -2.99% and 0.095%.
As for `CN1CCCC(CC2c3ccccc3Sc3ccccc32)C1` (centres undefined) [metixene], the “inhibition of IKZF1 HTRF signal” value in test [1] was -23.4%. Further, in test [2], the “relative growth in counter assay” value was 2.04%. The relative growth recovery in test [3] is 1.64%.
On to `Cc1ccc(S(=O)(=O)c2ccc([N+](=O)[O-])o2)cc1`, for which the “inhibition of IKZF1 HTRF signal” value in test [1] is -48.9%. The “relative growth in counter assay” value in test [2] is -34%. Also, in test [3], the relative growth recovery was -12.9%.
Take `Cc1ncsc1-c1ccc(CNC(=O)[C@@H]2C[C@@H](O)CN2C(=O)[C@@H](NC(=O)COCCOCCOc2ccc(-c3ccc4ncnc(Nc5ccc(OCc6cccc(F)c6)c(Cl)c5)c4c3)cc2)C(C)(C)C)cc1`: in test [1], the “inhibition of IKZF1 HTRF signal” value is 6.76%. Besides, the “relative growth in counter assay” value in test [2] came to 49.6%. Further, the relative growth recovery in test [3] stood at 19.7%.
Consider `CCc1c2c(nc3ccc(OC(=O)N4CCC(N5CCCCC5)CC4)cc13)-c1cc3c(c(=O)n1C2)COC(=O)[C@]3(O)CC` [irinotecan], for which, in test [1], the “inhibition of IKZF1 HTRF signal” value stood at 41.6%. Moreover, in test [2], the “relative growth in counter assay” value was -35.4%. Further, the relative growth recovery in test [3] is -13.9%.
Taken in the same sequence, the figures for `O=C(Nc1cnc(Cl)nc1)c1ccc(F)c(F)c1` were -25.3%, 1.83% and 4.13%.
As for `COc1cc2c(cc1OC)[C@@H]1Cc3ccc(OC)c(OC)c3CN1CC2` [Rotundine], the “inhibition of IKZF1 HTRF signal” value in test [1] was 14.2%. For the same molecule, the “relative growth in counter assay” value in test [2] is -31.5%. Also, the relative growth recovery in test [3] is -10.7%.
As for `CCC(=O)O[C@@H]1CC(=O)O[C@H](C)C/C=C/C=C/[C@H](OC(C)=O)[C@H](C)C[C@H](CC=O)[C@H](O[C@@H]2O[C@H](C)[C@@H](O[C@H]3C[C@@](C)(OC(C)=O)[C@@H](OC(=O)CC)[C@H](C)O3)[C@H](N(C)C)[C@H]2O)[C@H]1OC` [Midecamycin Acetate], in test [1], the “inhibition of IKZF1 HTRF signal” value is -24.1%. For the same molecule, the “relative growth in counter assay” value in test [2] is 2.69%. For the same molecule, the relative growth recovery in test [3] stood at 0.995%.
In the same order, the values of `CCN(CC)CCNc1ccc(CO)c2sc3ccccc3c(=O)c12` [Hycanthone] are -30.4%, -31.9% and -12.3%.
In the same order, the values of `COc1ccc(-c2ccc3ncc4c(c3c2)n(-c2ccc(N3CCNCC3)c(C(F)(F)F)c2)c(=O)n4C)cn1` are 88.1%, -35.1% and -15.2%.
As to `O=C1NC(=O)/C(=C/c2ccc(-c3ccc(F)cc3O)o2)S1`, the “inhibition of IKZF1 HTRF signal” value in test [1] is -15.8%. Moreover, in test [2], the “relative growth in counter assay” value was -7.95%. The relative growth recovery in test [3] was -0.795%.
In the case of `O=C(CCCCCCC(=O)Nc1ccccc1)NO` [Vorinostat (SAHA, MK0683)], the “inhibition of IKZF1 HTRF signal” value in test [1] was -29.5%. The “relative growth in counter assay” value in test [2] is -30.5%. For the same molecule, the relative growth recovery in test [3] is -11.6%.
In the same order, the values of `CCCCNC(=O)NS(=O)(=O)c1ccc(C)cc1` are -29.8%, 0.26% and -3.39%.
Taken in the same sequence, the figures for `COc1ccc(C2CC(c3c(O)cc(C)oc3=O)=NCCS2)c(OC)c1` (centres undefined) were -11%, -32.5% and -10.9%.
As to `CCN(CC)CCOc1ccc2c(c1)C(=O)c1cc(OCCN(CC)CC)ccc1-2`, the “inhibition of IKZF1 HTRF signal” value in test [1] is -2.01%. Moreover, the “relative growth in counter assay” value in test [2] was -26.5%. In addition, the relative growth recovery in test [3] was -8.99%.
Turning to `CN(C)CCCN1c2ccccc2Sc2ccc(Cl)cc21` [Chlorpromazine HCl], the “inhibition of IKZF1 HTRF signal” value in test [1] was -4.4%. In test [2], the “relative growth in counter assay” value is -6.37%. In addition, the relative growth recovery in test [3] is -2.69%.
With `Oc1cc(CNC(=S)/C=C/c2cc(O)c(O)c(Br)c2)cc(O)c1O`, the “inhibition of IKZF1 HTRF signal” value in test [1] is -32.2%. In addition, the “relative growth in counter assay” value in test [2] was -34.9%. In addition, the relative growth recovery in test [3] is -11.9%.
Take `CCCCC(=O)OCC(=O)[C@]1(O)Cc2c(O)c3c(c(O)c2[C@@H](O[C@H]2C[C@H](NC(=O)C(F)(F)F)[C@H](O)[C@H](C)O2)C1)C(=O)c1c(OC)cccc1C3=O` [Valrubicin]: in test [1], the “inhibition of IKZF1 HTRF signal” value is -26.2%. Moreover, the “relative growth in counter assay” value in test [2] was -34.4%. Also, the relative growth recovery in test [3] is -11.8%.
For the molecule `O=C1C=CC(=O)C2=C1C1c3ccccc3C2c2ccccc21`, in test [1], the “inhibition of IKZF1 HTRF signal” value was -32.2%. Moreover, the “relative growth in counter assay” value in test [2] was -0.91%. Also, in test [3], the relative growth recovery is -0.735%.
For the molecule `CCNC(=O)Nc1ccc(-c2nc3c(c(N4CCOC[C@@H]4C)n2)CCN(C2COC2)C3)cc1`, the “inhibition of IKZF1 HTRF signal” value in test [1] is 68.5%. Moreover, the “relative growth in counter assay” value in test [2] is -31.5%. The relative growth recovery in test [3] is -12.3%.
On to `CC(=O)N(OCc1ccccc1)[C@@H]1c2cc(C#N)ccc2OC(C)(C)[C@H]1O`, for which the “inhibition of IKZF1 HTRF signal” value in test [1] was -1.85%. Also, the “relative growth in counter assay” value in test [2] was found to be 4.48%. The relative growth recovery in test [3] is -0.925%.
In the same order, the values of `CO[C@H]1CC(O[C@@H]2/C(C)=C/C[C@@H]3C[C@@H](C[C@]4(CC[C@H](C)[C@@H](C5CCCCC5)O4)O3)OC(=O)[C@@H]3C=C(C)/C(=N/O)[C@H]4OC/C(=C\C=C\[C@@H]2C)[C@]43O)O[C@@H](C)C1O` (some centres undefined) are -24.5%, 10.4% and -2.14%.
For the molecule `CC[C@@]1(O)C(=O)OCc2c1cc1n(c2=O)Cc2cc3c(CN(C)C)c(O)ccc3nc2-1` [Topotecan (Hydrochloride)], the “inhibition of IKZF1 HTRF signal” value in test [1] came to 1.64%. Besides, in test [2], the “relative growth in counter assay” value is -36.8%. In test [3], the relative growth recovery is -15.9%.
`Nc1nnc(-c2cccc(Cl)c2Cl)c(N)n1`: in test [1], the “inhibition of IKZF1 HTRF signal” value is -57.4%. In test [2], the “relative growth in counter assay” value came to 0.9%. Further, the relative growth recovery in test [3] was -1.71%.
Turning to `CN(C)C1CCN(C(=O)c2ccc(NC(=O)Nc3ccc(-c4nc(N5CCOCC5)nc(N5CCOCC5)n4)cc3)cc2)CC1`, the “inhibition of IKZF1 HTRF signal” value in test [1] worked out at 27.3%. Also, the “relative growth in counter assay” value in test [2] was -6.76%. Moreover, the relative growth recovery in test [3] is -0.95%.
